These results are taken from PubChem BioAssay.

Several values for one entry are separate records, joined by “and”; a condition that tells them apart may be missing. Identical values can stand only once. For part of these data: Potency and affinity values are given separately. Activity calls are given as the source filed them.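 The calls were made as follows, unless noted: active = normalized viability below 100% at a tested concentration; inactive = the rest.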

By inhibition is commonly meant the change of the read-out against control, counted positive when it falls. The term viability denotes a read-out of living cells in per cent, often relative to untreated cells.

Assay [1] concerns the target 6-phosphogluconate dehydrogenase, decarboxylating (Homo sapiens) (UniProt P52209). As to the kind of experiment: inhibition of human phosphogluconate dehydrogenase – biochemical, recombinant enzyme, NADPH absorbance, primary screen (AID 1159550;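 active = at least 20% inhibition of 6-phosphogluconate dehydrogenase activity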). To be noted: recombinant 6PGD, NADPH absorbance 341 nm; at 10 µM; stronger effect = higher value.
Assay [2] in a line: EMT-state selective cytotoxicity in co-culture – imaging, PC-3E GFP, TEM4-18 mCherry, primary screen (AID 1345086;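 active = compounds killing one labelled cell type while sparing the other, by normalised counts and ratio limits, not self-fluorescent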;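 as to all read-outs here: cells exposed to compound for 72 h before imaging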;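 as to red/green cell ratio (normalised): normalised mesenchymal count divided by normalised epithelial count so high means epithelial killing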). To be noted: PC-3E GFP / TEM4-18 mCherry co-culture, imaging cell counts, at 1 µM; for red/green cell ratio (normalised): actives lie on both sides, counts scaled to control wells, 1 = unselective.
Assay [3] is described as follows: blockers of polyQ-driven CASP3 activation – cell-based (AID 1583). To be noted: polyglutamine-induced caspase-3 activation, cell assay; stronger effect = higher value;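 tested at 10 µM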.
A short description of assay [4]: yeast 75Q aggregation reduction – 75Q-TubU reporter (AID 1593). To be noted: Yeast 75Q polyglutamine aggregation reporter.
Assay [5] can be described thus: restoration of touch response, mutant HTT neurons – whole organism, C. elegans mechanosensory neurons, N-terminal huntingtin (AID 1599). Particulars: C. elegans polyQ-huntingtin mechanosensory neurons, stronger effect = higher value.
Assay [6] can be described thus: blockers of cytochrome c efflux from mitochondria – biochemical, purified mitochondria (AID 1603).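 Also: mouse liver mitochondria challenged with calcium chloride; signal normalized to the plate average as 100%.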 To be noted: stronger effect = lower value.
The nature of assay [7]: polyglutamine aggregate formation blockers (AID 1604). Particulars: polyglutamine-induced protein aggregation inhibition assay; stronger effect = higher value; tested at 2.5 µM.
Assay [8] can be described thus: glutamate transport activators, MN-1 cells, MN-1 cell line (AID 1612).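 Also: tested at 1 µM final; 0% = mean of DMSO vehicle wells on each plate; positive means more glutamate uptake than control and negative means less.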 To be noted: MN-1 motor neuron cells, stronger effect = higher value.
Assay [9] in a line: GFP-Q80 aggregate reduction, neuronal-like cells, cell-based, NGF-treated PC12, GFPQ80 (AID 1614).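 Also: lower means fewer inclusions and 0 means no inclusions at all.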 Particulars: PC12 NGF-treated GFP-polyQ80 inclusion reduction.
The nature of assay [10]: 75Q-TubH aggregate inhibition, S. cerevisiae, yeast (AID 1616). To be noted: S. cerevisiae 75Q-TubH polyglutamine aggregation suppression; stronger effect = higher value.
A short description of assay [11]: MELAS cybrid and Rieske KO viability enhancers – cell-based, MELAS cybrids, Rieske KO mouse fibroblasts, CellTiter-Glo, primary screen (AID 1508586).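 Also: z relative to plate mean and SD of compound and empty wells.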 Particulars: low glucose.
The nature of assay [12]: drug combination growth inhibition, ovarian cancer – cell-based, oncology-focused library, rucaparib conditional, profiling panel (AID 1508598). To be noted: patient-derived ovarian cancer cells, CellTiter-Glo viability, 144 h, stronger effect = lower value.
The target in assay [13] is NAD(+) hydrolase SARM1 (Homo sapiens) (UniProt Q6SZW1). As to the kind of experiment: blocking NAD cleavage by SARM1 SAM-TIR – cell lysate, NAD-Glo luminescence (AID 1508614;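 active = compound whose remaining NAD level is above about 45 nM, limit read from the data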;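 also: higher remaining NAD means stronger inhibition of SARM1 NADase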). To be noted: SAM-TIR HEK293T lysate NADase, at 1 µM, stronger effect = higher value.
Assay [14] addresses Mitogen-activated protein kinase 7 (Homo sapiens) (UniProt Q13164). As to the kind of experiment: Gal4-ERK5 driven luciferase induction – cell-based, HTS, primary screen (AID 1508626;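 active = luciferase signal above three times the same-plate solvent-only control wells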;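 also: luciferase driven by Gal4-ERK5 fusion binding five Gal4 sites before minimal TATA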). To be noted: HeLa Gal4-ERK5 transactivation, 18 h, at 5 µM, stronger effect = higher value.
Assay [15] is described as follows: galactose survival enhancers in mitochondrial complex I cybrids – cell-based, galactose medium, ATP luminescence, primary screen (AID 1645843;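 active = z-score of at least 1.8 in each of two replicates, scored against plate mean and spread of sample wells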;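 also: positive z means more ATP and so rescue of galactose-driven cybrid death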). To be noted: complex I mutant cybrid cells, 72 h, stronger effect = higher value.
Where [16] appears, read: measured here: epithelial PC-3E GFP cell survival.
Where [17] appears, read: measured here: mesenchymal TEM4-18 mCherry cell survival.

Chain of 6-phosphogluconate dehydrogenase, decarboxylating (Homo sapiens) (P52209 whole entry, looked up): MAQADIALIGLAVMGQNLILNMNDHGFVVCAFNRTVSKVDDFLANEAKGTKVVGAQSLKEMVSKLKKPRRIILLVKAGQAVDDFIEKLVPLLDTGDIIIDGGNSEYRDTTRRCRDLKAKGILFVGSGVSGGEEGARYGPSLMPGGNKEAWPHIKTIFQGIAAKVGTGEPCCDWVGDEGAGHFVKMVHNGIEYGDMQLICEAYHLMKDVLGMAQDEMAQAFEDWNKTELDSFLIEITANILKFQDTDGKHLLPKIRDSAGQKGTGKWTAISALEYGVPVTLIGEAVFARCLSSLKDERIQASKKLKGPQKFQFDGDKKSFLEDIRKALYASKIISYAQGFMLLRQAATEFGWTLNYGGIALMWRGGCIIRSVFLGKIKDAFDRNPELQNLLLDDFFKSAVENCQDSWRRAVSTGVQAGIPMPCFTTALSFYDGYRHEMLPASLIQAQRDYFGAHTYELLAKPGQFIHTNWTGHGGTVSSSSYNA
Chain of Mitogen-activated protein kinase 7 (Homo sapiens) (Q13164 whole entry, looked up, the tested form may be a part): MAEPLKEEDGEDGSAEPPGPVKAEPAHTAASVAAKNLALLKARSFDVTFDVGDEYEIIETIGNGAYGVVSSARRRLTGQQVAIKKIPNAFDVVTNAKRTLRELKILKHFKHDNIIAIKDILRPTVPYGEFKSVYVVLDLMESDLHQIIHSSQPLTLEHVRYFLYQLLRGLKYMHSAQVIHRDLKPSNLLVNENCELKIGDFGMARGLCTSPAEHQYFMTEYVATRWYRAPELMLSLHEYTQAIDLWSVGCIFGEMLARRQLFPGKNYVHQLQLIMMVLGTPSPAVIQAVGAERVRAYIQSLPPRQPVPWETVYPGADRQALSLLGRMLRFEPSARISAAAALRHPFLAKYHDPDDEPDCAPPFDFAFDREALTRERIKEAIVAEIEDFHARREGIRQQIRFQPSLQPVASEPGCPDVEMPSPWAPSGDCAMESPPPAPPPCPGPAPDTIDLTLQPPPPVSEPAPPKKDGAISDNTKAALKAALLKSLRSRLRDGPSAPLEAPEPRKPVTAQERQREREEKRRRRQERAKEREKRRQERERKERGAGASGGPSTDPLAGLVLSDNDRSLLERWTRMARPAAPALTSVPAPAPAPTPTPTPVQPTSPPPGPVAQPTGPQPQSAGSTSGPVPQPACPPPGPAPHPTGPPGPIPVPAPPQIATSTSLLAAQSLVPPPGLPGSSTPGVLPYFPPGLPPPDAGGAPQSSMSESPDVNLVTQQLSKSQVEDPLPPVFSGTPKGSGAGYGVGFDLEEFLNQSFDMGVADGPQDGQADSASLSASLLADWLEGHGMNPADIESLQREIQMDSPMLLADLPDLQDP
Chain of NAD(+) hydrolase SARM1 (Homo sapiens) (Q6SZW1 whole entry, looked up, the tested form may be a part): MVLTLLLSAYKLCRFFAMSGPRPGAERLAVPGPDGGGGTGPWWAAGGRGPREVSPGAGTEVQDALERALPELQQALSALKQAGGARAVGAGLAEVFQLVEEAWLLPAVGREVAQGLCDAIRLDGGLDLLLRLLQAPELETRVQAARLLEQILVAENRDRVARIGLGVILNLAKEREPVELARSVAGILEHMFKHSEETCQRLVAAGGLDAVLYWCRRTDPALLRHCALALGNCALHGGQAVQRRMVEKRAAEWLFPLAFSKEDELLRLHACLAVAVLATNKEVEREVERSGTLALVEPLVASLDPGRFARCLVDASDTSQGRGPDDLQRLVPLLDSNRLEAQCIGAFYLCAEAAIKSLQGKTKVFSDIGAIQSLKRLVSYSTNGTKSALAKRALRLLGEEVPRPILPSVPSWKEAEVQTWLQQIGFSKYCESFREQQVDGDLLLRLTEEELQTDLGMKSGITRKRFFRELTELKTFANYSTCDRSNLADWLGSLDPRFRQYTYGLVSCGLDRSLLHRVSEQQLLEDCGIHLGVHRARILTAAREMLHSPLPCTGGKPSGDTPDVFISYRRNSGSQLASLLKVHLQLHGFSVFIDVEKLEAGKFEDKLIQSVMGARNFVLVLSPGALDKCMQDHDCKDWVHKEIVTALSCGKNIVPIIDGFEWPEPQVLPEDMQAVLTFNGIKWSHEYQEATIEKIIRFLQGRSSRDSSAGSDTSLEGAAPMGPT

For `COc1ccc(-c2cc(=O)c3c(O)cc(O)c(-c4cc(-c5cc(=O)c6c(O)cc(O)cc6o5)ccc4OC)c3o2)cc1`, the inhibition in assay [1] was 10.8% (inactive). Moreover, the red/green cell ratio (normalised) in [2] is 0.98 (inactive). Further, the values for the normalised cell number in assay [2] (setting [16]) and in [2] (setting [17]) were 0.79 and 0.78, respectively.
For `COc1cc(OC)c2c(OC)c(-c3ccc4c(c3)OCO4)c(=O)oc2c1` the same measures were -4.99% (inactive), 1.02 (inactive), 0.92 and 0.94.
As for `COc1c(C)c2c(c(O)c1C/C=C(\C)CCC(=O)O)C(=O)OC2`, the inhibition in assay [3] is -14.6%; in [1], -6.15% (inactive). In addition, in assay [4], the score is 0.55. In [5], the rescue above control turned out to be 6.21. In assay [6], the cytochrome c release ratio was determined as 1.22. In assay [7], this compound registered an inhibition of aggregation of 35%. Also, the glutamate uptake change in [8] is -2.33%. In assay [9], this compound came in with an inclusion score of 1. The compound also showed an aggregation suppression score in assay [10] of 0.18. For the same compound, the red/green cell ratio (normalised) in [2] was 0.6 (active). In addition, the normalised cell number in assay [2] (setting [16]) came out at 0.58; in assay [2] (setting [17]) it was 0.35. The z-score in assay [11] (MELAS cybrid survival, CellTiter-Glo 48 h, stronger effect = higher value) was -0.0503; in [11] (Rieske KO mouse fibroblast survival, CellTiter-Glo 72 h), 2.98; in assay [15], 1.33 (inactive) and 1.68 (inactive). Also, the viability is 117% (inactive) in assay [12] (at 0.000305 µM, OCI-C5x cells, with rucaparib 10 µM, 100% = cells with rucaparib alone); 124% (inactive) in [12] (at 0.000305 µM, OCI-C5x cells, without rucaparib); 87.8% (active) in assay [12] (at 0.000305 µM, OCI-P5x cells, with rucaparib 20 µM, 100% = cells with rucaparib alone); 96% (active) in assay [12] (at 0.000305 µM, OCI-P5x cells, without rucaparib); 121% (inactive) in assay [12] (at 0.00122 µM, OCI-C5x cells, with rucaparib 10 µM, 100% = cells with rucaparib alone); 126% (inactive) in assay [12] (at 0.00122 µM, OCI-C5x cells, without rucaparib). The viability in assay [12] (at 0.00122 µM, OCI-P5x cells, with rucaparib 20 µM, 100% = cells with rucaparib alone) was 90.6% (active); in assay [12] (at 0.00122 µM, OCI-P5x cells, without rucaparib), 103% (inactive); in [12] (at 0.00488 µM, OCI-C5x cells, with rucaparib 10 µM, 100% = cells with rucaparib alone), 129% (inactive); in assay [12] (at 0.00488 µM, OCI-C5x cells, without rucaparib), 128% (inactive); in assay [12] (at 0.00488 µM, OCI-P5x cells, with rucaparib 20 µM, 100% = cells with rucaparib alone), 96.9% (active); in [12] (at 0.00488 µM, OCI-P5x cells, without rucaparib), 109% (inactive). In addition, the viability in assay [12] (at 0.0195 µM, OCI-C5x cells, with rucaparib 10 µM, 100% = cells with rucaparib alone) is 121% (inactive); in assay [12] (at 0.0195 µM, OCI-C5x cells, without rucaparib) it was 129% (inactive); in [12] (at 0.0195 µM, OCI-P5x cells, with rucaparib 20 µM, 100% = cells with rucaparib alone) it was 95.2% (active); in [12] (at 0.0195 µM, OCI-P5x cells, without rucaparib) it was 112% (inactive); in assay [12] (at 0.0781 µM, OCI-C5x cells, with rucaparib 10 µM, 100% = cells with rucaparib alone), 166% (inactive); in assay [12] (at 0.0781 µM, OCI-C5x cells, without rucaparib) it was 162% (inactive). Besides, the viability in assay [12] (at 0.0781 µM, OCI-P5x cells, with rucaparib 20 µM, 100% = cells with rucaparib alone) is 97.4% (active); in assay [12] (at 0.0781 µM, OCI-P5x cells, without rucaparib), 97% (active); in assay [12] (at 0.313 µM, OCI-C5x cells, with rucaparib 10 µM, 100% = cells with rucaparib alone), 180% (inactive); in assay [12] (at 0.313 µM, OCI-C5x cells, without rucaparib), 189% (inactive); in assay [12] (at 0.313 µM, OCI-P5x cells, with rucaparib 20 µM, 100% = cells with rucaparib alone) it was 85.4% (active); in [12] (at 0.313 µM, OCI-P5x cells, without rucaparib), 62.1% (active). Moreover, the viability in [12] (at 1.25 µM, OCI-C5x cells, with rucaparib 10 µM, 100% = cells with rucaparib alone) was 128% (inactive); in [12] (at 1.25 µM, OCI-C5x cells, without rucaparib) it was 117% (inactive); in assay [12] (at 1.25 µM, OCI-P5x cells, with rucaparib 20 µM, 100% = cells with rucaparib alone), 70% (active); in assay [12] (at 1.25 µM, OCI-P5x cells, without rucaparib), 40.7% (active); in [12] (at 5 µM, OCI-C5x cells, with rucaparib 10 µM, 100% = cells with rucaparib alone) it was 73.1% (active); in assay [12] (at 5 µM, OCI-C5x cells, without rucaparib), 56.4% (active). Also, the viability in assay [12] (at 5 µM, OCI-P5x cells, with rucaparib 20 µM, 100% = cells with rucaparib alone) is 46.2% (active); in [12] (at 5 µM, OCI-P5x cells, without rucaparib), 30.7% (active). Moreover, the remaining NAD in [13] was 10 nM (inactive). Further, the luciferase signal in [14] is 48 AU (inactive).
As for `CC(C)=CCCC1(C)C=Cc2c(O)c3c(c(CC=C(C)C)c2O1)OC12C(=CCCC1C(C)(C)O[C@@]2(C/C=C(\C)C(=O)O)C(=O)O)C3=O` (some centres undefined), the inhibition in [1] was 0.371% (inactive). Moreover, the red/green cell ratio (normalised) in assay [2] is 0.93 (inactive). The normalised cell number came to 1.16 in [2] (setting [16]) and 1.08 in [2] (setting [17]).
As for `CC[C@H](/C=C/C(C)C1CCC2C3CCC4=CC(=O)CC[C@]4(C)C3CC[C@]12C)C(C)C` (some centres undefined), in [1], the inhibition was 11.4% (inactive). For the same compound, the red/green cell ratio (normalised) in assay [2] was 0.98 (inactive). For the same compound, the normalised cell number in [2] (setting [16]) worked out at 0.99; in assay [2] (setting [17]), 0.97.
The matching figures for `C=C1C2=CC(=O)O[C@@H](c3ccoc3)[C@]2(C)CCC1[C@@]1(C)C=CC(=O)C(C)(C)[C@@H]1CC(=O)OC` (some centres undefined): 1.03% (inactive), 1.06 (inactive), 1.13 and 1.2.
